Reference: PubChem BioAssay (NCATS)
Records with an inconclusive call do not appear. Values without a mark were called inactive. Activity calls are given as the source filed them. Calls come from the whole dose curve; as a rule, active = well fitted inhibition curve with a large enough effect; inconclusive = small, poorly fitted or top-dose-only effect; inactive = flat fitted curve, though single readings scatter.

How the values were obtained:
HaCat [1] = assay: Cytotoxic Profiling of Annotated Libraries Using Quantitative High-Throughput Screening (AID 1296008); conditions: Five cell lines viability, CellTiter-Glo ATP luminescence, 48-72 h; max response: active compounds read low; note: potency is the fitted concentration of half-maximal effect; for max response: % is set by controls: 0 for no effect and ±100 for the full control effect
Method in brief: (§1)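 Cells exposed to compounds for 48 or 72 hr at 37 degrees Celsius. Viability read as ATP-coupled luminescence with CellTiter-Glo after 10 min at room temperature.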

NIH3T3 = assay: as above; conditions: Five cell lines viability, CellTiter-Glo ATP luminescence, 48-72 h; max response: active compounds read low
Method in brief: as §1

KB-3-1 = assay: as above; conditions: Five cell lines viability, CellTiter-Glo ATP luminescence, 48-72 h; max response: active compounds read low
Method in brief: as §1

HACAT [2] = assay: qHTS assay to identify novel small-molecules to repurpose for Merkel cell carcinoma treatment (AID 1296009); conditions: MCC and control cell lines, CellTiter-Glo viability, 72 h; at 44.8 µM (top of the series) unless noted
Method in brief: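 Cells were incubated with compound for 72 hr at 37 degree celsius before CellTiter-Glo addition. Luminescence was normalized with no-cell wells as full cytotoxicity and DMSO as baseline.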
Note: nearly all actives have a fitted effect of over 60% in size.

For COc1ccc(C#Cc2ccc(C(=O)N3CCC[C@@H](CO)C3)cc2)cc1, the max response (HaCat [1]) was 1.97% and the max response (NIH3T3) was -25.7%.

With C=C(C(=O)O[C@H]1C/C(C)=C/CC/C(CO)=C/[C@H]2OC(=O)C(=C)[C@H]12)C(O)CO (some centres not stated) the outcome (HaCat [1]) was “inactive”, the max response (KB-3-1) was -10.8% and the outcome (HACAT [2]) was “inactive”.

For Cc1cc(C(=O)Nc2cc(Oc3ccc4nc(NC(=O)C5CC5)cn4n3)ccc2C)n(C)n1, the Potency (HaCat [1]) was 18.4 µM (active) and the Potency (NIH3T3) was 5.17 µM (active).
